High-throughput results from PubChem.
ATXN2 expr inh – ATXN2 expression inhibition | Potency, µM (series often up to 57 µM), for the others: top-dose activity change, negative = inhibition, most hits filed as inhibitors | AID 1745845 | HEK-293 ATXN2-luciferase reporter, luminescence, 24 h | actives 0.72% (n = 360,000); further: on the % scale 0 is the no-effect control and ±100 the full control effect; nearly all actives have a fitted effect of over 55% in size
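ATXN2-luciferase reporter cells (luciferase flanked by upstream and downstream ATXN2 gene portions) were treated 24 h at 37 °C with compounds at up to 57 uM. SteadyGlo luminescence gave expression; GF-AFC fluorescence gave viability.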
HepG2 tox-1 – counter-screen for TGF-b inhibitors: cytotoxicity in HepG2 cells; HepG2 CAGA-GFP viability, ATP luminescence, 18 h; Potency, µM (titrated, usually from 46.1 µM), without a hit: at the top dose activity change, negative = cytotoxicity, hits mostly cytotoxic; actives 0.76% (n = 410,000)
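HepG2 CAGA-GFP cells (1000/well, DMEM with 1% FBS) received compound, then TGF-beta at 500 pg/mL final, and were incubated 18 hours at 37 degrees C. Viability was read by CellTiter-Glo luminescence. Media-only wells were set as complete cell-killing and DMSO as no toxicity.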
ATXN viability – viability counter-screen for ATXN expression inhibitors. S2 cells (HEK-293 line with an ATXN2-luciferase reporter) viability, CellTiter-Fluor protease fluorescence, 24 h. Potency, µM (highest dose often 56.7 µM), usual class: cytotoxic. AID 651635. actives 0.49% (n = 400,000); further: nearly all actives have a fitted effect of over 40% in size
RORgamma inh – blocks mouse ROR gamma transcriptional activity. actives 5.4% (n = 310,000). P51450. Potency, µM (highest dose often 53.6 µM), for inactives: top-dose activity change, negative = inhibition, usual class: inhibitors. Drosophila S2 Gal4-RORgamma UAS-luciferase reporter, 20 h; further: on the % scale 0 is the no-effect control and ±100 the full control effect; nearly all actives have a fitted effect of over 60% in size
Target sequence (P51450 whole entry, looked up, the tested form may be a part): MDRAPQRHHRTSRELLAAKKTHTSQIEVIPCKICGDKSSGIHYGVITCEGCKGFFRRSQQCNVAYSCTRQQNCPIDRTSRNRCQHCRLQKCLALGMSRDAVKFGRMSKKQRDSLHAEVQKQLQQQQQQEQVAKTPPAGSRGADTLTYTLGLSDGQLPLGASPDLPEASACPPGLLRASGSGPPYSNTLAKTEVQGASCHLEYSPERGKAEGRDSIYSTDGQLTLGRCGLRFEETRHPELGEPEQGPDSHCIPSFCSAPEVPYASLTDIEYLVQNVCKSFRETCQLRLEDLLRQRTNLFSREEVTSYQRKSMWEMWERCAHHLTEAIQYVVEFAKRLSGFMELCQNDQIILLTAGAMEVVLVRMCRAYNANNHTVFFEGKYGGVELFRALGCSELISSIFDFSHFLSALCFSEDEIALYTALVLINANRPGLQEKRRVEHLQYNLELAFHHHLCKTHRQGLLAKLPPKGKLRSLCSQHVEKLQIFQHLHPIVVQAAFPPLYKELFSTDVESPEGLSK
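Stably transfected Drosophila Schneider cells are the test system, with ROR gamma fused to Gal4 and luciferase under UAS control; luminescence is read after 20 hr of 700 uM copper sulfate induction at ambient temperature.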
TGFb SMAD3 inh – inhibitors of TGF-b signaling | Potency, µM (top dose mostly 46.1 µM), for inactives: top-dose activity, negative = inhibition, usual class: inhibitors | actives 1.2% (n = 410,000) | AID 588855 | HepG2 CAGA-GFP TGF-b/SMAD3 reporter, GFP fluorescence, 18 h; TGF-beta stimulated, 500 pg/mL final; further: on the % scale 0 is the no-effect control and ±100 the full control effect; nearly all actives have a fitted effect of over 65% in size
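Inhibition was scored as loss of TGF-beta-induced (500 pg/mL final, 18 hours, 37 degrees C) GFP in HEPG2 cells carrying a CAGA-GFP reporter, in DMEM with 1% FBS. Well GFP was summed per cell; Activity was normalised to unstimulated and stimulated DMSO wells, then concentration-response fitting.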
VP16 counter – inhibits Gal4-VP16 luciferase reporter, ROR gamma counter-screen; actives 3.5% (n = 310,000); Drosophila S2 Gal4-VP16 UAS-luciferase, luminescence, 20 h; Potency, µM (highest dose often 53.6 µM), inactives show at the top dose activity, negative = inhibition, usual class: inhibitors;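 further: Gal4-VP16 expression switched on by copper sulfate through the metallothionein promoter; on the % scale 0 is the no-effect control and ±100 the full control effect; nearly all actives have a fitted effect of over 50% in size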
TGFb confirm – TGF-b pathway inhibition, cherry-pick retest | shares compounds with TGFb SMAD3 inh | HepG2 CAGA-GFP TGF-b reporter, GFP fluorescence, 18 h; cells stimulated with TGF-beta, 500 pg/mL | Potency, µM (top dose mostly 46.1 µM), for inactives: at the highest dose activity, negative = inhibition, actives largely listed as inhibitors | actives 63% (n = 1,600); further: on the % scale 0 is the no-effect control and ±100 the full control effect; nearly all actives have a fitted effect of over 65% in size
HepG2 tox-2 – counter-screen for TGF-b inhibitors: cytotoxicity in HepG2 cells. HepG2 CAGA-GFP viability, ATP luminescence, 18 h; cells stimulated with TGF-beta, 500 pg/mL. Potency, µM (highest dose often 46.1 µM), for inactives: at the top dose activity, negative = cytotoxicity, hits mostly inhibitors. actives 27% (n = 1,600). shares compounds with TGFb SMAD3 inh. AID 720535; further: on the % scale 0 is the no-effect control and ±100 the full control effect; nearly all actives have a fitted effect of over 70% in size
TGFb CCL64 inh – blocks TGF-b signaling in CCL64 reporter cells | Potency, µM (top dose mostly 46.1 µM), for inactives: top-dose activity, negative = inhibition, usual class: inhibitors | shares compounds with TGFb SMAD3 inh | actives 41% (n = 1,600) | AID 720536 | CCL64 CAGA-GFP reporter, TGF-b stimulated, GFP fluorescence, 18 h; further: nearly all actives have a fitted effect of over 65% in size
COP TGFb inh – validation of TGF-b inhibitors in HepG2 COP promoter reporter. shares compounds with TGFb SMAD3 inh. HepG2 COP-GFP TGF-b reporter, GFP fluorescence, 18 h; cells stimulated by added recombinant TGF-beta. actives 3% (n = 1,600). Potency, µM (highest dose often 46.1 µM), without a hit: at the top dose activity, negative = inhibition, hits mostly inhibitors; further: nearly all actives have a fitted effect of over 70% in size
* marks the source's active call; other numbers are inactive results; i = inactive; u = inconclusive; x = no result given; ! = not active in a repeat; [ ] = another dose, or the depositor's remark. This is a sample that favours compounds with a hit; in the whole collection about 6.1% have one here. The call rests on the fitted dose curve; in most records, active means well fitted curve in the direction sought with a large enough effect; inconclusive means small, poorly fitted or top-dose-only effect, or another doubt; inactive means no such curve, though single readings can be large; an effect the other way counts as inactive or inconclusive. Potency means the concentration at half of the fitted maximal effect.

SMILES	ATXN2 expr inh	HepG2 tox-1	ATXN viability	RORgamma inh	TGFb SMAD3 inh	VP16 counter	TGFb confirm	HepG2 tox-2	TGFb CCL64 inh	COP TGFb inh
COc1cccc(NC(=O)Cn2cc(C=O)c3ccccc32)c1	-16%	-49%	i	u	u	-20%	x	x	x	x
Oc1ccc(C[C@H]2CNC(=S)N2CC2CCCN2C[C@H](Cc2ccc(O)cc2)N2C[C@H](Cc3ccccc3)N(CC3CCCCCC3)C2=S)cc1 (stereo not given in full)	-27%	-8%	i	x	7.9µM*	x	6.5µM*	-8%	10µM*	10%
CCN(CC)S(=O)(=O)c1cccc(NC(=O)c2ccc(-n3nc(C)cc3C)cc2)c1	u	-1%	u	u	7.9µM*	-13%	u	-18%	-1%	-9%
CC(=O)Nc1ccc(-c2ccnc3c2CC(C(=O)Nc2ccc(Cl)c(C(F)(F)F)c2)O3)cc1 (stereo not given)	u	-20%	u	x	14µM*	x	8.2µM*	u	23µM*	59%
COC(=O)c1ccc(C(=O)Nc2ccc3nc(-c4cccnc4)[nH]c3c2)cc1	0%	-3%	i	30%	0%	-9%	x	x	x	x
COc1ccc2[nH]c3c(c2c1)CCN1C(=O)C(CC(=O)NCCC2=CCCCC2)C[C@H](C(=O)N2CCCCC2)[C@@]31C (stereo not given in full)	-1%	-36%	i	x	7.9µM*	x	u	-8%	-13%	27%
COc1ccc2nc(NC(=O)c3cc(=O)c4ccccc4o3)sc2c1	31%	5%	i	x	26%	x	x	x	x	x
COc1ccccc1NC(=O)c1cc2c(=O)oc3ccc(C)cc3c2s1	x	4%	x	x	-1%	x	x	x	x	x
CCN(CC)C(=O)[C@H]1CC(CC(=O)NCc2cccc(C(F)(F)F)c2)C(=O)N2CCc3c([nH]c4ccc(OC)cc34)[C@]12C (stereo not given in full)	u	-4%	u	x	8.9µM*	x	33µM*	-29%	u	6%
COc1ccc(C(=O)NNC(=O)C2CCCO2)cc1 (stereo not given)	7%	3%	i	-4%	0%	2%	x	x	x	x
CCN(C(=S)NC(=O)C1CC1)c1ccccc1	-5%	9%	i	u	3%	u	x	x	x	x
COc1cc(NC(=O)CN2C(=O)C(c3ccc(Cl)cc3)=NC23CCCCC3)cc(OC)c1	x	-14%	x	x	x	x	x	x	x	x
O=C(Nc1nc2ccc(F)cc2s1)c1ccc([N+](=O)[O-])o1	x	-62%	u	x	5.6µM*	x	4.6µM*	9.2µM*	u	3%
CCOc1ccc(-n2nc(CO)c(C(=O)NCCCc3ccccc3)n2)cc1	x	-28%	x	x	u	x	x	x	x	x
CCOc1ccc(OCC)c(NC(=O)C(NS(=O)(=O)c2ccc(Br)s2)c2ccccc2)c1 (stereo not given)	11%	-18%	i	x	-6%	x	x	x	x	x
CCS(=O)(=O)c1ncc(Cl)c(C(=O)Nc2ccc(S(=O)(=O)N(C)c3ccccc3)cc2)n1	20µM*	4.5µM*!	20µM*	2.8µM*	3.5µM*	2.8µM*	4.6µM*	4.1µM*	1.6µM*	7.3µM*
Oc1ccc(C[C@H]2CNC(=S)N2CC2CCCN2C[C@H](Cc2ccc(O)cc2)N2C[C@H](Cc3ccc(O)cc3)N(CC3CCCCCC3)C2=S)cc1 (stereo not given in full)	20µM*	-10%	u	x	7.9µM*	x	16µM*	u	3.3µM*	13%
Cc1ccc(C2(c3ccccc3)NC(=O)N(CC(=O)NCc3ccccc3)C2=O)cc1C (stereo not given)	-22%	-28%	u	x	11µM*	x	7.3µM*	u	u	42%
Nc1nc(N)c2c(ccc3c2ccn3Cc2cccc([N+](=O)[O-])c2)n1	u	-98%	u	x	3.5µM*	x	4.6µM*	0.29µM*	u	13µM*
CC(C)c1ccc(C2c3c(-c4ccccc4O)n[nH]c3C(=O)N2CCc2ccccc2)cc1 (stereo not given)	x	-30%	x	x	-11%	x	x	x	x	x
O=C(OCc1ccccc1)c1ccc(NCc2cc(O)ccc2O)cc1	10µM*	-66%	x	x	10µM*	x	5.2µM*	16µM*	2.1µM*	-10%
C[C@H](CO)N1C[C@H](C)[C@@H](CN(C)S(=O)(=O)c2ccc(F)cc2)Oc2ccc(NS(=O)(=O)c3ccc(F)cc3)cc2C1=O	-2%	-72%	u	x	u	x	x	x	x	x
COc1ccc(OC)c(C2CC(=O)c3c([nH]c(C(=O)OC4CCC(C)CC4)c3C)C2)c1 (stereo not given)	4%	-5%	u	x	-10%	x	x	x	x	x
CCNC(=S)NNc1nc(N2CCOCC2)nc(N2CCOCC2)n1	6%	-14%	i	-1%	-11%	-3%	x	x	x	x
COc1ccc(-n2c(SCC(=O)NCc3ccc(F)cc3)nc3c([nH]c4ccccc43)c2=O)cc1	4%	-28%	i	x	-28%	x	x	x	x	x
SMILES	ATXN2 expr inh	HepG2 tox-1	ATXN viability	RORgamma inh	TGFb SMAD3 inh	VP16 counter	TGFb confirm	HepG2 tox-2	TGFb CCL64 inh	COP TGFb inh
Cc1ccc(Nc2nc(-c3c(C)nc4ccccn34)cs2)cc1	u	-35%	u	10µM*	10µM*	u	2.6µM*	u	1.3µM*	2%
Cc1cc(C)c(S(=O)(=O)NCC2CCC(C(=O)NCCc3ccccc3)CC2)c(C)c1 (stereo not given)	x	-32%	x	x	u	x	x	x	x	x
CCOC(=O)c1c(NC(=O)c2cc3nc(-c4ccc(OC)cc4)cc(C(F)(F)F)n3n2)sc(C)c1C	11%	-3%	i	x	-3%	x	x	x	x	x
Cc1ccc(CSc2nnc3[nH]c(=O)cc(-c4ccccc4)n23)cc1	x	25%	x	x	-2%	x	x	x	x	x
COc1ccc(-c2cc(C(=O)Nc3c(C)nn(Cc4ccc(C)cc4)c3C)no2)cc1OC	-29%	-22%	u	x	-10%	x	x	x	x	x
CCC(C(=O)N1CCN(c2ccccc2)CC1)n1nc(C)c2sc3ccccc3c2c1=O (stereo not given)	x	0%	x	x	0%	x	x	x	x	x
